Source: PubChem BioAssay AID1986 (Sanford-Burnham Center for Chemical Genomics, 2009)
Out of some 290,000 compounds screened, about 890 (0.31%) were called active. Rule as the data show it: active = inhibition mostly above about 52% (no sharp cut-off); inactive = mostly below about 76%. For the sample, actives were picked, then their nearest neighbours and some compounds at random.

Test: cell-free HIV fusion peptide-binding blockers – biochemical, uHTS, fluorescence dequenching, primary screen (AID 1986)
Details: 30 min, stronger effect = higher value
[1] = measured here: repeat confirmation average inhibition, at 18.6 µM

Structure (SMILES)	inhibition (at 20 µM)	inhibition [1] [%]
CC1=CC2=NC(=O)/C(=C\c3ccc(-c4ccc(Cl)cc4)o3)C(=N)N2O1	13.2% (inactive)	
C#CCSc1nc(-c2ccccc2)cc(C(F)(F)F)c1C#N	-0.2% (inactive)	
O=S(=O)(c1ccccc1)N1CCC(Oc2ccc(-n3cnnn3)cc2)CC1	0.5% (inactive)	
COc1cc(/C=C2\C(=O)ON=C2c2ccccc2)cc(Br)c1O	63.3% (active)	106
COc1cc(/C=C2/C(=O)NN(c3ccc(Cl)cc3)C2=O)cc(OC)c1O	93.4% (active)	53.7
CCN1C(=O)/C(=C/c2ccc(N3CCCC3)cc2)NC1=S	149% (inactive)	
CC(C)n1cc(C(=O)c2ccccc2O)cc(C#N)c1=O	-0.9% (inactive)	
COc1cnc(N(C)C)nc1Sc1cccc(Cl)c1	1.2% (inactive)	
N#Cc1c(-c2ccccc2)nc(SCC(=O)Nc2ccccc2)[nH]c1=O	22% (inactive)	
COC(=O)Nc1sc2c(c1C(N)=O)CCC(C)C2 (centres undefined)	0.2% (inactive)	
CCCCCCCCn1ccc(=N)cc1	-1.2% (inactive)	
COc1ccccc1/C=C/C(=O)NCC(=O)n1nc(C)cc1C	0.9% (inactive)	
Cc1cc(S(=O)(=O)N2CCCC2)c(C)s1	-1.2% (inactive)	
CCCN1CCN(C(=O)CCn2c(=O)c3cccn3c3cccnc32)CC1	0.2% (inactive)	
Cc1cc(C2C(C#N)=C(N)SC(N)=C2C#N)c(C)s1	51.9% (active)	68.2
O=C(CSc1nnc(SCc2ccccc2)s1)N/N=C/C=C\c1ccco1	51.3% (active)	
N#CCCN(/N=C/c1cccnc1)C1=NS(=O)(=O)c2ccccc21	-1.4% (inactive)	
Cc1ccc(NC(=O)CSCc2cc(=O)n3cc(C)sc3n2)c(C)c1	0% (inactive)	
COc1ccccc1-c1ccc(/C=C2\C=CC(=O)O2)o1	70.7% (active)	59
COC/C=C/C1=CC2=CC(=O)C(C)(OC(=O)CCC(=O)OC)C(=O)C2=CO1 (centres undefined)	45% (inactive)	
COc1ccccc1/C=c1\sc2nc(-c3ccco3)nn2c1=O	36.3% (inactive)	
Cc1cc2ncc(C(N)=O)cn2n1	-1.8% (inactive)	
CCOC1OC2C(CO)OC(n3cnc4c(N)ncnc43)C2O1 (centres undefined)	1.6% (inactive)	
CCOC(=O)/C(C#N)=C\c1ccc(N2CCN(C)CC2)cc1	4% (inactive)	
CCOC(=O)c1c(C)n(C)c2c(C)cc(O)c(OC(=O)CC)c12	1.5% (inactive)	
